Drawing on ChEMBL document CHEMBL4513216, “Probing the Open Global Health Chemical Diversity Library for Multistage-Active Starting Points for Next-Generation Antimalarials” (ACS Infect Dis, 2020), this text covers INHIBITION for 103 compounds.

Each structure is given as a SMILES string. Among all 68,000 compounds or so, about 2,700 (4%) showed an effect of 50% or more. Only a selection was taken, and strong results are over-represented in it overall.

This assay deals with Plasmodium berghei. Kind of assay: Screen against P. berghei liver stage (PbLuc), transformed with Luciferase, at 2uM. The assay is classed as functional, HepG2. To be noted: tested at 2 uM.
For the compound `C[C@@H]1CN(Cc2ccc(-c3ccncc3)cc2F)CC(C(N)=O)O1` (stereo partly drawn), the INHIBITION was -11.35%.
The figure for `Cc1cc(C)c2c(c1)C(CC(=O)O)C(=O)N2` (stereo not drawn) is 52.38%.
As for `CSCC(C)(O)CNS(=O)(=O)c1ccc(Br)cc1` (stereo not drawn), the INHIBITION is 9.27%.
The figure for `CS(=O)(=O)c1cccc(S(=O)(=O)NC(=O)CC2CCCCC2)c1` is -20.19%; for `CC(=O)N1CC2(CCCC2)c2ccccc21` it is 3.01%.
The result for `Nc1cc(N2CCCC2c2cnccn2)ncn1` (stereo not drawn) reads 30.38%; that for `Cc1cc(C(=O)N2CCN(c3nc4c(C(C)C)cccc4s3)CC2)no1`, 23.65%; that for `Cn1ccnc1CN1CCN(CC(=O)NCC(F)(F)F)CC1`, 62.13%.
For the compound `NC(=O)c1ccc(CN2CCCC(N3CCCC3)C2)cc1` (stereo not drawn), the INHIBITION came out at 58.65%.
The result for `Cc1ccc(N2CC[C@H]3CN(C(=O)c4ccn(C)n4)C[C@H]3C2)nn1` reads -32.66%.
For `Cc1ccc(S(=O)(=O)N2CCC(Oc3ccccn3)CC2)c(C)c1`, the INHIBITION was 56.24%.
The result for `Cc1cc(C(=O)NCc2cnn(C)c2C)nc(N2CCCCCC2)n1` reads -5.59%.
The figure for `O=C([C@H]1C[C@H]2OCC[C@H]2N(C(=O)c2ccncc2)C1)N1CCCCO1` is -34.26%; for `CCc1nc(CNC(C)(CO)C2CCCCC2)no1` (stereo not drawn) it is 17.89%.
Consider `c1csc(CN2CCC3(CCOCC3COCC3CC3)CC2)n1` (stereo not drawn), for which the INHIBITION was determined as -23.51%.
The figure for `O=C(c1cccnc1)N1CCN(c2ccnc3ccsc23)CC1` is 4.52%.
The figure for `Cc1csc(N2CCN(C(=O)Cc3cccs3)CC2)n1` is 6.07%.
The figure for `CCCN1CCC(C(=O)NCCN(CC)c2ccccc2C)CC1` is -5.9%.
In the case of `COc1ccc(NCCC(=O)NCc2cccnc2N(C)C)cc1`, the INHIBITION is reported as 35.54%.
The figure for `CCOc1ccccc1CNC(=O)N(CC)C(C)c1cccnc1` (stereo not drawn) is 21.97%.
As for `CC(C)Cc1nc(CO)n(-c2ccc3c(c2)OCCO3)n1`, the INHIBITION was 31.8%.
The figure for `CC(C)c1nc2c(n1C)CCN(CC(=O)Nc1ccc(Cl)cn1)C2` is 51.92%; for `Cc1nn2cccnc2c1C(=O)N1CCCC(n2ccnc2)C1` (stereo not drawn) it is 28.51%; for `COC[C@]1(O)CCN(c2cc(N3CCOCC3)ncn2)CC1(C)C` it is -18.81%.
The figure for `O=C(c1ccco1)N1CCOCC2(C1)CN(c1ccccc1)C(=O)CO2` (stereo not drawn) is 16.48%; for `Cn1cnc2c1CCN(Cc1cccc(C(N)=O)c1)C2` it is 74.87%; for `Cc1ccccc1OCCCC(=O)N1CCCC(n2cncn2)C1` (stereo not drawn) it is 39.54%.
The figure for `O=C(NCC1(O)COCCN(Cc2ccc(O)cc2)C1)c1cnccn1` (stereo not drawn) is 30.1%; for `c1ccc(-c2noc(C3CCN(CCn4cccn4)CC3)n2)cc1` it is 43.44%; for `CC(=O)Nn1ccc2c(nnc3c(-c4ccc(F)cc4)cnn32)c1=O` it is -27.89%.
`CCOCC(O)CN1CCN(C(=O)c2cc(F)cc(F)c2)CC1` (stereo not drawn): the INHIBITION is given as -41.07%.
The figure for `Cc1csc(CN2CC[C@H]3C[C@H](c4nc(C)no4)O[C@@H]3C2)n1` is 18.32%; for `CSC1=Nc2c(cnn2-c2cccc(Cl)c2)C2=NCCCN12` it is 18.15%.
With `CCOC(=O)c1sc2ccsc2c1CNC(=O)CCOC`, the INHIBITION was 27.47%.
Take `CC(=O)Nc1ccc2c(c1)CN(C(=O)c1ccco1)CC2`: the INHIBITION is listed as 33.08%.
In the case of `O=C(NCCCOc1cccnc1)c1cn(CCc2ccccc2)nn1`, the INHIBITION turned out to be 41.14%.
The result for `COC1CCN(C(=O)c2ccccc2NCc2cccnc2)CC1` reads 54.77%; that for `COC(CNC(=O)c1ccoc1)c1cccc(Cl)c1` (stereo not drawn), -0.15%; that for `CCN(CC)S(=O)(=O)c1csc(C(=O)N2CCC(C(N)=O)CC2)c1`, 14.27%.
The figure for `CCNC(=O)NCCCn1nc2ccccn2c1=O` is -53.4%; for `O=C(CN1CCOCC1)N1CCC(c2cc(N3CCCC3)ncn2)CC1` it is 70.81%.
The result for `CCOC(C)c1nccn1Cc1noc(CC)n1` (stereo not drawn) reads -12.93%; that for `O=C(Nc1cccnc1)[C@H]1CN(Cc2ccccn2)C[C@H]2OCC[C@@H]12`, -43.55%.
Regarding `OCc1n[nH]c(-c2ccc(F)cc2)n1`, the INHIBITION is reported as 27.8%.
On to `Cc1nc(C)n(CC2CN(CCc3ccccc3Cl)CCO2)n1` (stereo not drawn), for which the INHIBITION is on record as -7.08%.
Regarding `COC(=O)[C@@H]1CN(C(=O)Nc2ccccc2)CCN1C(C)=O`, the INHIBITION came to -21.22%.
On to `CN1C(=O)CCCC12CCCN(Cc1nccs1)C2` (stereo not drawn), for which the INHIBITION is listed as 20.2%.
The result for `CCc1cc(NCCN2CCNC2=O)n2nc(C)c(C)c2n1` reads -35.07%.
The result for `Cc1cn(Cc2ccc(F)c(F)c2)nc1N` reads 17.69%; that for `Cc1c[nH]nc1C1CCN(S(=O)(=O)N(C)C)CC1`, 20.73%.
The result for `O=C(c1ccccc1-c1nnn[nH]1)N1CCOC(C(F)(F)F)C1` (stereo not drawn) reads -12.13%; that for `Cc1ccc(C)c(OC(C)C(=O)NCc2cccnc2)c1` (stereo not drawn), 50.98%.
Consider `CCc1cc(NC(=O)C(c2cccc(F)c2)N2CCOCC2)[nH]n1` (stereo not drawn), for which the INHIBITION amounted to 35.36%.
As to `CCn1ccnc1CN(C)CC1CCCN1c1cccnn1` (stereo not drawn), the INHIBITION is reported as 55.52%.
The figure for `CCC(C)(C)NC(=O)CN(Cc1cccc(O)c1)C1CCC(O)CC1` (stereo not drawn) is 6.85%; for `O=C(NCC1CCOC1)c1cc(-c2ccc(F)cc2)[nH]n1` (stereo not drawn) it is -22.69%.
Regarding `CC(C)c1cc2c(s1)NC(c1ccccc1)NC2=O` (stereo not drawn), the INHIBITION came out at 51.76%.
In the case of `Cn1ccnc1CN1CCC2(CC1)CC(Oc1cccnc1)C2`, the INHIBITION was 24.83%.
The result for `CC(Cn1cccn1)NC(=O)c1ccsc1` (stereo not drawn) reads -18.04%; that for `CCCC1CCCN(C(=O)CCn2cccn2)CC1` (stereo not drawn), 63.68%; that for `COc1ccc(C[C@H]2CN(C(=O)c3cnoc3)CC[C@@H]2OC)cc1`, -36.05%.
Take `Cc1noc(C)c1CN1CC[C@H]2OCC[C@@H](C(=O)N3CCCO3)[C@H]2C1`: the INHIBITION is listed as 59.08%.
For `CCN1CCN(C)C(=O)C12CCN(Cc1csc(C)n1)CC2`, the INHIBITION is given as -66.6%.
The figure for `COC(=O)[C@H]1C[C@@H](O)CCN1S(=O)(=O)c1cc(Cl)ccc1OC` is 55.18%.
The figure for `CC1CCN(Cc2c(C(C)C)[nH]c3ncccc23)CC1` is -9.61%; for `CN(C)CCN1CCO[C@@H]2CN(C(=O)Cc3ccsc3)CC[C@@H]2C1` it is -19.51%.
The figure for `c1cc(CCN2CCN(c3ccc4nncn4n3)CC2)ccn1` is -1.88%.
Consider `Cc1cnc(C)c(N2CCC(c3nnc(CN(C)C)n3C3CC3)CC2)n1`, for which the INHIBITION is on record as -13.88%.
The result for `COC(=O)C(c1cc(F)ccc1F)N(C)C(=O)c1cnccn1` (stereo not drawn) reads -27.5%.
Take `Cc1nc(CN(C)C2CCN(Cc3ccc4ccccc4n3)C2)no1` (stereo not drawn): the INHIBITION was 55.7%.
The figure for `COc1cc(-c2nc3c([nH]2)CCCNC3=O)ccc1OC(C)C` is -20.6%; for `O=C(COCc1ccccc1)Nc1ccccn1` it is 62.51%.
The figure for `CCc1cnc(CN(C(C)=O)C2CCN(CCc3ccccn3)C2)o1` (stereo not drawn) is 35.65%.
With `CC[C@@H](C)[C@@H](N)C(=O)Nc1cccc(-c2cnc(NCCO)nc2)c1`, the INHIBITION turned out to be -35.83%.
The figure for `Cc1csc(C(=O)N2CCC3(CC(N(C)c4ccncn4)C3)C2)c1` (stereo not drawn) is -18.68%; for `CCCn1cc(C(=O)NC2CCN(CC(=O)NC3CC3)CC2)c(C)n1` it is 16.35%; for `CCOc1ccc(C(F)(F)F)cc1NC(=O)NCc1noc(C)n1` it is -40.82%.
As for `CC(=O)Nc1nc(C2CCN(C(=O)C3CCC3)CC2)cs1`, the INHIBITION is reported as -49.56%.
The result for `O=C(CCc1ccco1)Nc1cc(C(F)(F)F)c[nH]c1=O` reads 19.35%; that for `CCOCCn1nc(C2CCNCC2)n(Cc2ccccc2)c1=O`, 49.95%.
The result for `CC(Cn1cccn1)NC(=O)Nc1ccc(N(C)C)nc1` (stereo not drawn) reads 5.96%.
With `O=C(NCCc1cc2nc(-c3ccncc3)ccn2n1)C1CCOCC1`, the INHIBITION was determined as 9.9%.
The result for `Cc1cccc(CN2CCO[C@H]3[C@H](Oc4ccccn4)CC[C@@H]32)n1` reads 64.44%; that for `Cc1ccc(NS(=O)(=O)C=c2[nH]c(=O)n3cccc3c2=O)cc1`, -68.56%.
The result for `CN(Cc1ccco1)Cc1cnc2n1CCN(S(C)(=O)=O)CC2` reads 9.1%.
The figure for `CC(C)n1[nH]c(=O)c2c1NC(=O)CSC2c1cccc(OCC(N)=O)c1` (stereo not drawn) is 9.29%; for `CC(C)=CCN1CCN(S(=O)(=O)c2cn(C)cn2)[C@H]2CS(=O)(=O)C[C@H]21` it is 50.98%.
For the compound `O=c1n(CC2CC2)nc(C2CCNCC2)n1Cc1ccccc1`, the INHIBITION came to 51.19%.
The result for `CCN(C)C[C@@H]1CN(S(=O)(=O)c2ccc(OC)cc2)C[C@@H]1CO` reads 76.82%; that for `Cc1nc(CN2CCC(N3CCN(C)C3=O)CC2)no1`, 40.17%.
The result for `FC(F)(F)Cn1ccnc1CN1CCCC1c1noc(C2CC2)n1` (stereo not drawn) reads -2.7%.
The result for `Cc1ccsc1CNCc1c(C(C)C)nn(C)c1N1CCOCC1` reads -28.5%.
As to `CC(C)n1cc(C(=O)N2CCC(n3cc(C(C)(C)C)nn3)CC2)cn1`, the INHIBITION is 22.39%.
The figure for `CN(C)c1nccc(N(C)Cc2nc3ccccc3n2C)n1` is 13.51%; for `O=C(C1CCCCC1)N1C[C@@H]2CCN(c3cnccn3)C[C@@H]2C1` it is 50.17%.
The figure for `Cc1csc(NC(=O)CN2CCc3c(nc(C4CC4)n3C)C2)n1` is -1.02%.
The result for `COC1CN(C(=O)NC2CCCC2)CCC(=O)N(C)c2ccccc21` (stereo not drawn) reads 15.96%; that for `O=C(c1ccc[nH]1)N1CCc2onc(COc3cccnc3)c2C1`, -39.67%; that for `CC(C)c1csc(NC(=O)NC2CCCN(c3cnn(C)c3)C2)n1` (stereo not drawn), -20.08%.
Regarding `CS(=O)(=O)NCc1cc(=O)n2c(n1)CN(CC1CC1)CCC2`, the INHIBITION worked out at 33.12%.
The result for `CN(C)CCNC(=O)c1noc2c1CN(C(=O)N(C)C)CC2` reads 59.76%; that for `CCCc1nc(N2CCCC(C)C2)c2c(n1)c(C)nn2CC` (stereo not drawn), 15.58%.
The figure for `Cc1ccc2cc(CN(C)Cc3ccncn3)c(=O)[nH]c2c1` is -20.98%.
